Compound activity deposited in PubChem BioAssay by several laboratories.
TMEM16A act – mouse TMEM16A channel activation, primary screen; Q8BHY3; HEK293 TMEM16A/YFP-H148Q/I152L, iodide quench fluorescence; stronger effect = lower value; B-score at 10 µM; 340,000 tested, 0.3% active; AID 623877;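 active = fluorescence-ratio B-score plate-corrected deviation score at least 3 library SD below zero, with starting fluorescence score within 5 deviations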;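 note: channel opened by trigger with iodide after compound preincubation; score built on the fluorescence ratio of max minus min over baseline; more negative score means more quench and so TMEM16A activation or potentiation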
Target sequence (Q8BHY3 whole entry, looked up): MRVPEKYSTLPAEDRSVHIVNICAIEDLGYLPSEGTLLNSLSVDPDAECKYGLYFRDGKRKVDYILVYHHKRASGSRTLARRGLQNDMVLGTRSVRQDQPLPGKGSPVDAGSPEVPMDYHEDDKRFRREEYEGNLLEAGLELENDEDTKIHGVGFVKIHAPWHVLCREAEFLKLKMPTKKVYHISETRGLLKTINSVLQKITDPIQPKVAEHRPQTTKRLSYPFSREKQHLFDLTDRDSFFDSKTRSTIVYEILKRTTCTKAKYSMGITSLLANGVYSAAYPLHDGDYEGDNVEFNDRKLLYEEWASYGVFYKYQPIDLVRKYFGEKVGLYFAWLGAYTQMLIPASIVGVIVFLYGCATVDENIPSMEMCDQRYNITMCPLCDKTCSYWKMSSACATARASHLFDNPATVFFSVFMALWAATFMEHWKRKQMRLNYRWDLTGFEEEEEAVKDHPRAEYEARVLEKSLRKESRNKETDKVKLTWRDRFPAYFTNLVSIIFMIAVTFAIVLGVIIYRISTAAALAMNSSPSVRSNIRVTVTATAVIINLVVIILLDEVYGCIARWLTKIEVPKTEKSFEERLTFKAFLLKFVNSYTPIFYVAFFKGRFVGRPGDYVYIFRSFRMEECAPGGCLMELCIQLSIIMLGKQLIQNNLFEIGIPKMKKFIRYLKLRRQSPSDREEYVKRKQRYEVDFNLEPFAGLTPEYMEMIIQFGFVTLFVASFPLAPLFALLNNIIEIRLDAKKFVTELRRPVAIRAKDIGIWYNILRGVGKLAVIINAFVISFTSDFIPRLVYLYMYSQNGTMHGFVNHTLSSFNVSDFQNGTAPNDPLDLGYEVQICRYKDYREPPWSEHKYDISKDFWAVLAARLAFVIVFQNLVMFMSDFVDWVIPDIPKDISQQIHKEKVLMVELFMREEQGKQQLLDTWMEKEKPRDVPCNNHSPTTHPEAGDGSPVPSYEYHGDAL
MEKK2 mut-MEK5 – signal of MEK5 binding to mutant human MEKK2 PB1 domain; bead flow cytometry, Alexa488-MEK5 binding to MEKK2 mutant; percent response, % at 10 µM; 290,000 tested, 0.35% active; AID 1530; in the data active = percent response above about 24%, passing the limit was not always enough
MEKK2wt PB1 HTS – raises or lowers MEK5 binding to wildtype human MEKK2 PB1 domain; Q9Y2U5; bead flow cytometry, Alexa488-MEK5 binding to MEKK2 WT; actives lie on both sides; binding response (% of control), % at 10 µM; 290,000 tested, 1.1% active; AID 1531; in the data active = binding response below about 67% or above about 130%
ANO1 block – inhibitors of mouse TMEM16A calcium-activated chloride channel | Q8BHY3 | HEK293 TMEM16A/YFP iodide influx fluorescence, ionomycin | normalized B-score (activity score, 25-100; higher = stronger inhibition) at 10 µM | 310,000 tested, 1.2% active;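 active = ratio plate-corrected score three or more library SD toward inhibition, starting fluorescence score within five deviations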;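 note: score derived from kinetic fluorescence span divided by baseline fluorescence per well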
MEKK3 PB1 HTS – raises or lowers MEK5 binding to the human MEKK3 PB1 domain | bead-based flow cytometry, Alexa488-MEK5 binding to MEKK3; actives lie on both sides; 0 = blocked by unlabeled MEK5, 100 = vehicle | binding response (% of control), % at 10 µM | 290,000 tested, 1.4% active | AID 1529;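 active = binding response more than 3 SD above or below the average of its plate-row segment, actives on both sides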;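 note: Alexa488 bead fluorescence after subtracting the streptavidin-only scavenger bead signal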
NTR1 ag – activates human neurotensin receptor 1; P30989; NTR1-U2OS beta-arrestin-GFP spot imaging, agonist mode; activation, % at 20 µM; 330,000 tested, 0.17% active;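 active = activation at or above 40% of the spot to cytoplasm intensity ratio, with at least 20 cells analyzed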
MEKK2wt confirm – raises or lowers MEK5 binding to wildtype human MEKK2, retest | shares compounds with MEKK3 PB1 HTS | bead flow cytometry, Alexa488-MEK5 binding to MEKK2 WT; actives lie on both sides | binding response (% of control), % at 10 µM | 5,900 tested, 2.4% active | AID 1892; in the data active = binding response below about 16% or above about 210%; inactive = in between
MEKK2mut confirm – signal of MEK5 binding to mutant human MEKK2, retest; bead flow cytometry, Alexa488-MEK5 binding to MEKK2 mutant; percent response, % at 10 µM; 5,900 tested, 2% active; shares compounds with MEKK3 PB1 HTS; in the data active = percent response mostly above about 71%, no sharp cut-off; inactive = mostly below about 38%;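 note: higher means compound restores mutant binding toward wildtype level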
MEKK3-MEK5 inh – MEKK3-MEK5 PB1 inhibition, single concentration confirmation; shares compounds with MEKK3 PB1 HTS; bead flow cytometry, Alexa488-MEK5 binding to MEKK3; stronger effect = lower value; binding response (% of control), % at 10 µM; 5,900 tested, 1.8% active; AID 1894;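 active = binding response below 72% of control, or above a set upper limit, though filed actives all read lower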
Of the large screens only hits and unclear results are named; the others gave an inactive call (follow-up assays come after a bar, where shown); ! = repeats disagree; [ ] = another dose, or the depositor's remark. Most compounds without a hit are left out; they make up all but 3.4% or so of the library.

Cc1cc(C)n(-c2c(F)c(F)c(CO)c(F)c2F)n1	none
Clc1ccc(C=NNc2ccccn2)c(Cl)c1	none (no result: MEKK2 mut-MEK5, MEKK2wt PB1 HTS, ANO1 block, MEKK3 PB1 HTS, NTR1 ag)
Cc1ccc(S(=O)(=O)N2CCN(c3ncnc4sccc34)CC2)cc1C	none (no result: MEKK2 mut-MEK5, MEKK2wt PB1 HTS, ANO1 block, MEKK3 PB1 HTS)
Clc1ccc(CN2CCC(Cc3ccccc3)CC2)cc1	MEKK2 mut-MEK5 59, MEKK2wt PB1 HTS 199 | MEKK2wt confirm inactive | MEKK2mut confirm inactive | MEKK3-MEK5 inh inactive
Cc1cn([C@H]2C[C@H](O)[C@@H](CCC(=O)NCCCn3ccnc3)O2)c(=O)[nH]c1=O	none (no result: TMEM16A act, MEKK2 mut-MEK5, MEKK2wt PB1 HTS, ANO1 block, MEKK3 PB1 HTS)
Cc1ccc(C2=CC(c3ccc(C)cc3)n3ncnc3N2)cc1 (centres undefined)	none
Cc1ccc2nc(/C(C#N)=C\c3ccc(N4CCOCC4)o3)[nH]c2c1	MEKK2 mut-MEK5 26.0, MEKK2wt PB1 HTS 46.0[inhibitor] | MEKK2wt confirm inactive | MEKK2mut confirm inactive | MEKK3-MEK5 inh inactive
CN(C)CCC(=O)c1ccc(Cl)cc1	MEKK2 mut-MEK5 27 | MEKK2wt confirm inactive | MEKK2mut confirm inactive | MEKK3-MEK5 inh inactive
CCn1c(Cc2ccccc2)nnc1SCC(=O)Nc1ccc(OC)cc1	MEKK3 PB1 HTS 44[inhibitor] | MEKK2wt confirm inactive | MEKK2mut confirm inactive | MEKK3-MEK5 inh inactive
CCOC(=O)C1(CCOc2ccccc2)CCN(Cc2cc(OC)c3c(c2)OCO3)CC1	MEKK2wt PB1 HTS 145 | MEKK2wt confirm inactive | MEKK2mut confirm inactive | MEKK3-MEK5 inh inactive
Fc1ccc(-[n+]2nc(Nc3ccccc3)sc2-c2c3ccccc3cc3ccccc23)cc1	MEKK2 mut-MEK5 31 | MEKK2wt confirm inactive | MEKK2mut confirm inactive | MEKK3-MEK5 inh inactive
COC(=O)c1ccc(N2CCN(C)CC2)c(NC(=O)c2cccs2)c1	none
Cc1noc(/C=C/c2cccs2)c1S(=O)(=O)N1CCC(C(=O)NCCCN2CCCC(C)C2)CC1 (centres undefined)	MEKK2wt PB1 HTS 152 | MEKK2wt confirm inactive | MEKK2mut confirm inactive | MEKK3-MEK5 inh inactive
O=Cc1cc(Cl)ccc1OCCN1CCC(Cc2ccccc2)CC1	MEKK2wt PB1 HTS 140 | MEKK2wt confirm inactive | MEKK2mut confirm inactive | MEKK3-MEK5 inh inactive
Oc1ccc2ccccc2c1-c1sc(Nc2ccccc2)n[n+]1-c1ccc(F)cc1	none
c1ccc(N2CCN(c3nc4ccccc4[nH]3)CC2)nc1	MEKK3 PB1 HTS 74[inhibitor] | MEKK2wt confirm inactive | MEKK2mut confirm inactive | MEKK3-MEK5 inh inactive
CC(NC1CCCC1)c1ccccc1 (centres undefined)	none
C=CCNc1nc2ccccc2nc1NS(=O)(=O)c1ccc(F)cc1	none
Cc1cc(OCC(O)CN2CCN(c3ccccn3)CC2)cc(C)c1Cl (centres undefined)	none
CN(C)CCOc1ccc(/C(=C(/CCCl)c2ccccc2)c2ccccc2)cc1	MEKK2wt PB1 HTS 176 | MEKK2wt confirm inactive | MEKK2mut confirm inactive | MEKK3-MEK5 inh inactive
COc1ccc(CCNCCN2CCOCC2)cc1	none
CN(C)CCCN(C(=O)c1nc2ccccc2s1)c1nc2ccc(F)cc2s1	none (no result: MEKK2 mut-MEK5, MEKK2wt PB1 HTS, MEKK3 PB1 HTS)
Cc1cc(Nc2cccc(F)c2)nc(NCc2ccccc2)n1	MEKK2wt PB1 HTS 142 | MEKK2wt confirm inactive | MEKK2mut confirm inactive | MEKK3-MEK5 inh inactive
O=C(Cn1cnc([N+](=O)[O-])n1)N/N=C/c1cc(Cl)ccc1O	MEKK3 PB1 HTS 135 | MEKK2wt confirm inactive | MEKK2mut confirm inactive | MEKK3-MEK5 inh inactive
COc1cc(/C=N/NC(=O)c2cc3ccccc3cc2O)ccc1OCCN1CCCCC1	MEKK2wt PB1 HTS 229 | MEKK2wt confirm 207 | MEKK2mut confirm 82 | MEKK3-MEK5 inh inactive
COc1ccc(C23CC4CC(CC(C4)C2)C3)cc1C(=O)NCCN(C)C	MEKK2wt PB1 HTS 140 | MEKK2wt confirm inactive | MEKK2mut confirm inactive | MEKK3-MEK5 inh inactive
COC(=O)c1c(NC(=O)CN(c2ccccc2)S(C)(=O)=O)sc2c1CCCC2	MEKK3 PB1 HTS 161 | MEKK2wt confirm inactive | MEKK2mut confirm inactive | MEKK3-MEK5 inh inactive
O=C(O)c1cccc(NS(=O)(=O)c2ccc(C3CCCCC3)cc2)c1	none
COCCn1c(SCC(=O)Nc2nnc(C)s2)nnc1-c1ccoc1C	MEKK3 PB1 HTS 129 | MEKK2wt confirm inactive | MEKK2mut confirm inactive | MEKK3-MEK5 inh inactive
O=C(O)Cc1cn(Cc2cccc(Cl)c2)c2ccccc12	none
CN[C@H]1CC[C@@H](c2ccc(Cl)c(Cl)c2)c2ccccc21	MEKK2wt PB1 HTS 176.0! | MEKK2wt confirm inactive | MEKK2mut confirm inactive | MEKK3-MEK5 inh inactive
CSc1ccc(CN2CCC(n3nccc3NC(=O)CCCc3ccccc3)CC2)cc1	none
Cc1ccc(C)c(-n2c(SCC(=O)Nc3nnc(C)s3)nnc2-c2ccoc2C)c1	MEKK2wt PB1 HTS 2.0[inhibitor], MEKK3 PB1 HTS 2.0[inhibitor] | MEKK2wt confirm inactive | MEKK2mut confirm inactive | MEKK3-MEK5 inh inactive
COc1ccc(NS(=O)(=O)c2cccc(C(=O)NC3CCC(O)CC3)c2)cc1 (centres undefined)	none
O=C(CCC1CCCC1)N1CCN(C(=O)COc2ccccc2)CC1	MEKK3 PB1 HTS 75[inhibitor] | MEKK2wt confirm inactive | MEKK2mut confirm inactive | MEKK3-MEK5 inh inactive
CCOC(=O)c1nnn(-c2nonc2N)c1CSc1nnc(N)s1	none
CCOc1ccccc1OCC(=O)NCCc1ccc(S(N)(=O)=O)cc1	none
COc1ccc(NC(=O)CNC(=O)c2nn(-c3ccc(OC)cc3OC)c(=O)c3ccccc23)c(OC)c1	none
COC(=O)CCCC1=CC2=CC(=O)C(C)(OC(=O)c3cccs3)C(=O)C2=CN1C1CC1 (centres undefined)	MEKK2wt PB1 HTS 142 | MEKK2wt confirm inactive | MEKK2mut confirm inactive | MEKK3-MEK5 inh inactive
CCOc1ccccc1OCCCOc1ccc([N+](=O)[O-])cc1Cl	none
CCN(CC)S(=O)(=O)c1ccc(N2CCCC2)c(NC(=O)C2=NN(c3ccccc3)C(=O)CC2)c1	none (no result: MEKK2 mut-MEK5, MEKK2wt PB1 HTS, ANO1 block, MEKK3 PB1 HTS)
COc1cccc(OC)c1OCCCNC1CCCC1	none
CSCCC(NS(=O)(=O)c1ccc(C)cc1)C(=O)Nc1ccc(C)cn1 (centres undefined)	none (no result: MEKK2 mut-MEK5, MEKK2wt PB1 HTS, MEKK3 PB1 HTS)
CC(C)C(NC(=O)CNC(=O)OC(C)(C)C)C(=O)NCc1ccc(Cl)cc1 (centres undefined)	MEKK2wt PB1 HTS 48[inhibitor] | MEKK2wt confirm inactive | MEKK2mut confirm inactive | MEKK3-MEK5 inh inactive
